Measured values reported in PubChem BioAssay AID652067 (The Scripps Research Institute Molecular Screening Center, 2013).
In all, about 370,000 compounds went through this assay and about 5,400 (1.5%) were called active. The sample holds actives, similar compounds and a random draw of the others, so the mix is not that of the screen. Unmarked numbers belong to inactive results.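 The calls were made as follows: active = activation above the mean of all tested compounds plus 3 SD (cut at about 5.5% in these data); inactive = the rest.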

System: DAF-12 nuclear receptor (Haemonchus contortus)
Assay: hcDAF-12 driven luciferase reporter activation – cell-based, luminescence, HEK293, lit1-tk-luc reporter, primary screen (AID 652067);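 also: 100% = response to 3 µM Δ7-dafachronic acid high control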
Details: HEK293 hcDAF-12 lit1-tk-luc reporter, at 6.8 µM, hits give high values, 0% DMSO, 100% Δ7-dafachronic acid

How did the activation turn out when `CC(=O)Nc1ccc(OC[C@@H](O)CN2CCC(C(O)(c3ccccc3)c3ccccc3)CC2)cc1` was run?
The activation was -1.17%.

Which activation does the source give for `C/C(=N\NC(=S)NCc1ccccc1)c1ccc(Cl)cc1` here?
The activation was -0.65%.

For `COc1cccc(CNC(=O)[C@H]2CCCN2C(=O)[C@H]2CCCN2C(=O)c2ccc(F)cc2)c1`, which activation is on record?
The activation was 2.09%.

`O=c1c2c(nc3cc(-c4cccc(Cl)c4)[nH]n13)CCCC2` was tested. Which activation did it give?
The activation was 8.74% (active).

For `CC12CCC(C(=O)N3CCN(c4ncccn4)CC3)(c3nc4ccccc4nc31)C2(C)C` (stereo unspecified), which activation is on record?
Its activation is -0.6%.

How did the activation turn out when `Cc1cccc(NC(=S)NC(=O)c2ccc(Br)o2)c1` was run?
Its activation is 6.48% (active).

`Cc1ccc(SCCC(=O)NC(C(C)C)C(C)C)cc1` was tested. Which activation did it give?
Its activation is -0.97%.

For `CC(=O)Nc1cccc(C(=O)OCN2C(=O)c3ccccc3C2=O)c1`, which activation is on record?
Its activation is 1.25%.

With `Cc1cccc(N2CCN(C(=O)c3cccc(S(=O)(=O)N4CCc5ccccc5C4)c3)CC2C)c1` (stereo unspecified) as the compound, how does the activation read?
Its activation is -2.28%.

Which activation does the source give for `O=C(Nc1ccn(Cc2ccccc2)n1)c1cccc(F)c1` here?
The activation was 8.2% (active).

How did the activation turn out when `O=C(CN1C(=O)c2ccccc2S1(=O)=O)N1CCc2ccccc21` was run?
The activation was -5.07%.

With `COC(=O)CC1CCc2cc(C)cc(C(CC(C)C)NC(=O)[C@H](CC(C)C)NC(=O)OCc3ccccc3)c2O1` (stereo partly specified) as the compound, how does the activation read?
The activation was -1.44%.

`CCN(CC)CC(=O)Nc1sc2c(c1C(=O)c1ccccc1C)CCC2` was tested. Which activation did it give?
Its activation is -0.3%.

Which activation does the source give for `CC(=O)NC(c1ccccc1)c1nc(-c2ccccc2C)cs1` (stereo unspecified) here?
The activation was 3.96%.

With `O=C(NCc1ccc(F)cc1)C1CCN(C(=O)Nc2ccc(F)cc2)CC1` as the compound, how does the activation read?
The activation was -1.57%.

With `Cc1cc(O)cc(O)c1C(=O)Cc1cnn(-c2ccccc2)c1` as the compound, how does the activation read?
The activation was -1.81%.

Which activation does the source give for `NNc1nc2c(Cl)cccc2s1` here?
Its activation is 10% (active).

`CN[C@H]1C[C@H]2c3cc(N4CCOCC4)ccc3CCN2C[C@H]1[C@H](C)O` was tested. Which activation did it give?
The activation was 0.66%.

`COC(=O)Cc1nnn2c1[C@H](C)[C@H](c1ccccc1[N+](=O)[O-])OCC2` was tested. Which activation did it give?
The activation was -0.26%.

`O=C(c1cccc(C(F)(F)F)c1)N1CC[C@H]2[C@H](CCCN2Cc2cc(F)cc(F)c2)C1` was tested. Which activation did it give?
Its activation is -0.81%.

With `Cc1ccnc(NC(=O)Cn2ccc([N+](=O)[O-])n2)c1` as the compound, how does the activation read?
The activation was 0.29%.

Which activation does the source give for `CC(Sc1nnc(CNC(=O)c2ccccc2F)n1C)C(=O)Nc1nccs1` (stereo unspecified) here?
Its activation is -0.26%.

With `N#Cc1ccc(N2Cc3ccccc3/C2=N/C(=O)Nc2ccc(Cl)cc2)cc1` as the compound, how does the activation read?
The activation was -0.08%.

Which activation does the source give for `O=C(c1c(Cl)cccc1Cl)N1CCN(c2cccc3[nH]ccc23)CC1` here?
Its activation is -0.37%.

`Nc1ncnc2c1ncn2C1OC(CO)CC1O` (stereo unspecified) was tested. Which activation did it give?
Its activation is -1.72%.

With `O=C(Nc1ccccc1F)c1ccccc1-c1ccccc1` as the compound, how does the activation read?
Its activation is -2.35%.

With `COC1=C[C@H](C(=O)NCCNC(C)=O)[C@H](C)[C@@H](c2ccccc2)CC1=O` as the compound, how does the activation read?
The activation was -2.16%.

Which activation does the source give for `COC(=O)C(NC(C)=O)(Nc1nc2c(s1)CCCC2)C(F)(F)F` (stereo unspecified) here?
The activation was 1.23%.

For `O=C(CN1CCCCCC1)Nc1ccc(Cl)cc1F`, which activation is on record?
Its activation is -0.52%.

How did the activation turn out when `Cc1ccc(-c2csc(-c3c[nH]c4ccccc34)n2)cc1` was run?
The activation was 6.08% (active).

For `Cc1cc(N2CCN(C(=O)OC(C)(C)C)C[C@H]2C)ccc1N1CCN(Cc2ccccc2)[C@H](C)C1`, which activation is on record?
Its activation is 1.47%.

`CC(=O)Nc1ccc(-c2nc3ccccc3o2)cc1` was tested. Which activation did it give?
Its activation is 6.08% (active).

`Cc1cc(C(=O)NN=C/C=C/c2ccco2)n[nH]1` was tested. Which activation did it give?
The activation was -0.38%.

Which activation does the source give for `O=C(Nc1cccn(Cc2c(Cl)cccc2Cl)c1=O)c1ccc(Cl)cc1` here?
The activation was -0.98%.

How did the activation turn out when `O=[N+]([O-])c1cc([N+](=O)[O-])c2cccnc2c1O` was run?
The activation was 3.46%.

For `CCOc1ccc(-n2c(SCC(=O)Nc3cc(C)c(NC(=O)c4ccccc4)cc3OC)nnc2-c2cccs2)cc1`, which activation is on record?
The activation was -0.56%.

How did the activation turn out when `Cc1ccc2nc(CN(C)C(=O)[C@@H](Cc3ccccc3)NC(=O)[C@H]3O[C@@H](n4ccc(=O)[nH]c4=O)[C@H](O)[C@@H]3O)[nH]c2c1` was run?
Its activation is 0.21%.

For `CC(C)(C)C(=O)Nc1ccc(C(=O)N/N=C/c2ccccc2OC(=O)c2ccc(Cl)cc2Cl)cc1`, which activation is on record?
The activation was -1.06%.

`CN(CCO)c1cccc2c1S(=O)(=O)N(Cc1cn(Cc3ccc(C(F)(F)F)cc3)nn1)Cc1ccccc1O2` was tested. Which activation did it give?
The activation was 1.99%.

For `C=CCN1C(=O)[C@H](CC(=O)NCCCN2CCCC2=O)[C@@]2(C(=O)OCC)CCCC=C12`, which activation is on record?
The activation was -0.18%.

For `COc1ccc(C2=Nc3cc(C)ccc3OC2)cc1`, which activation is on record?
Its activation is 12.7% (active).

How did the activation turn out when `COc1ccc2c(CC(=O)OCC(=O)Nc3ccccc3[N+](=O)[O-])coc2c1` was run?
The activation was 0.19%.

Which activation does the source give for `CC(=O)c1ccc(NC(=O)CSC(=S)N2CCCC2)cc1` here?
The activation was 4.8%.

How did the activation turn out when `CCOc1ccc(NC(=O)COC(=O)C2CCC(=O)N2)c([N+](=O)[O-])c1` (stereo unspecified) was run?
Its activation is 3.85%.

How did the activation turn out when `COc1ccc(-c2cn3ccc(C)cc3n2)cc1` was run?
Its activation is 7.15% (active).

`N#CC1=C(N)Oc2c(sc3ccccc23)C1c1ccco1` (stereo unspecified) was tested. Which activation did it give?
The activation was 6.9% (active).

For `O=C(Cn1c(-c2cncs2)nc2ccccc21)NC1CCCC1`, which activation is on record?
Its activation is -0.67%.

With `NS(=O)(=O)c1ccc2nc(NC(=O)CS(=O)(=O)c3ccc(F)cc3)sc2c1` as the compound, how does the activation read?
Its activation is 9.74% (active).

Which activation does the source give for `CCCCCCCCNS(=O)(=O)/C=C/c1cc(C)ccc1CNC(=O)OC(C)(C)C` here?
Its activation is -0.7%.

With `NC(=O)c1ccccc1N=Cc1ccc2ccccc2c1` as the compound, how does the activation read?
Its activation is 10.7% (active).

Which activation does the source give for `COC(=O)c1cc(S(=O)(=O)N2CCN(c3ccccc3C)CC2)cn1C` here?
The activation was -0.73%.

For `CCc1ccc2[nH]c(=O)c(Cc3ccccc3)c(O)c2c1`, which activation is on record?
The activation was 0.62%.

How did the activation turn out when `Cc1c2cnn(CC(=O)NCCCN3CC(C)CC(C)C3)c(=O)c2c(C)n1Cc1ccc(Cl)cc1` (stereo unspecified) was run?
Its activation is -1.23%.

Which activation does the source give for `CCCCNC(=O)C[C@H]1C[C@@]2(C(=O)OC)C(=C[C@H](COCc3ccccc3)O[C@@H]2C)N(Cc2ccc(Cl)cc2Cl)C1=O` here?
Its activation is -3.26%.

For `C[C@@H]1ON(C)[C@H]2C[C@H]3c4cc(N5CCOCC5)ccc4CCN3C[C@@H]12`, which activation is on record?
Its activation is -1.8%.

With `Cc1ccc(-c2c3c(=O)n(C)c(=O)n(C)c3cn2-n2cnnc2)cc1` as the compound, how does the activation read?
Its activation is 2.64%.
